Test results: the supplement of paper PMC11732987, “Enantioselective OTUD7B fragment discovery through chemoproteomics screening and high-throughput optimisation” (Communications Chemistry, 2025)

How the values were obtained:
Assay in all cases: log2 ratio of Biotin-Ahx-Ub-VS probe labelling (fragment/DMSO); higher = less target engagement (more negative = stronger competition), active = hit call of the paper (q ≤ 0.05, log2 ratio ≤ -1)
Settings in all cases: compound concentration: 200 uM; treatment time: 3 h
[1] = molecular target: T1, OTUD6B (UniProt Q8N6M0)
T1 sequence (whole entry): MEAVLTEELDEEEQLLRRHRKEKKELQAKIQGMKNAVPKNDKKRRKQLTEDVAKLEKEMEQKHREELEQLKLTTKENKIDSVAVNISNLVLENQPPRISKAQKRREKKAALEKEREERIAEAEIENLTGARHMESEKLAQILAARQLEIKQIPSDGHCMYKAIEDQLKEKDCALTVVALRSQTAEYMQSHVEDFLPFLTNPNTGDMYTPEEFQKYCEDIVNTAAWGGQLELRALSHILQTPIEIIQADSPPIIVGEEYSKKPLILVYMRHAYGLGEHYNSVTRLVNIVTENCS
Method in brief: (§1)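 The table lists average log2 ratios of fragment over vehicle, from an unpaired t-test on global-median-normalised Spectronaut label-free quantities. Proteins with ≥2 unique peptides were used. Samples were HEK293T lysate (495 µg) treated in triplicate with fragment at 200 µM or vehicle for 3 h, then with Biotin-Ahx-Ub-VS (0.5 µM final) for 1 h, with labelled DUBs NeutrAvidin-enriched and run by diaPASEF LC-MS/MS.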

[2] = molecular target: T2, OTUD7B (UniProt Q6GQQ9)
T2 sequence (whole entry): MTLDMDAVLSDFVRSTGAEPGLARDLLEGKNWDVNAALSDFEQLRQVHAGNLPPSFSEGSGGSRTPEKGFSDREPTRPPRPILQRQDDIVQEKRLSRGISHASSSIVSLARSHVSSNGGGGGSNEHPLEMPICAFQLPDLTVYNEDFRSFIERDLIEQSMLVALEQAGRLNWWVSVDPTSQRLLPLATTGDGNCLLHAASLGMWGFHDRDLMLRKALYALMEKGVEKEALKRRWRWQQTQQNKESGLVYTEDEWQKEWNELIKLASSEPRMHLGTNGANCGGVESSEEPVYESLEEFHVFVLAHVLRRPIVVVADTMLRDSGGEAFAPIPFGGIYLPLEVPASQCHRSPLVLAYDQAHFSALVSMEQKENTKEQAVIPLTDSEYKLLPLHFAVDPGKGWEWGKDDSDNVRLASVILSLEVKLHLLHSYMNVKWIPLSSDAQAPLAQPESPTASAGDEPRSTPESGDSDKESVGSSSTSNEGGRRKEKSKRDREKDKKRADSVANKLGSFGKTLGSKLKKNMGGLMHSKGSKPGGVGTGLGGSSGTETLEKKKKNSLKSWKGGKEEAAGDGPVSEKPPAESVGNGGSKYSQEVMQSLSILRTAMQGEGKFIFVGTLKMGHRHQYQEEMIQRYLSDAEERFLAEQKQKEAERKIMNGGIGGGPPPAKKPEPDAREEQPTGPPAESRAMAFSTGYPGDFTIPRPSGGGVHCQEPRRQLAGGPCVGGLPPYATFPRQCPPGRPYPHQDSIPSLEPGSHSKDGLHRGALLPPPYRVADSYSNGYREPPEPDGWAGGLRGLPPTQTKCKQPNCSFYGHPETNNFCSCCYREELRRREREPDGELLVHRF
Method in brief: as §1

[3] = molecular target: PRPF8 (UniProt Q6P2Q9)
Method in brief: as §1

[4] = molecular target: T3, PSMD7 (UniProt P51665)
T3 sequence (whole entry): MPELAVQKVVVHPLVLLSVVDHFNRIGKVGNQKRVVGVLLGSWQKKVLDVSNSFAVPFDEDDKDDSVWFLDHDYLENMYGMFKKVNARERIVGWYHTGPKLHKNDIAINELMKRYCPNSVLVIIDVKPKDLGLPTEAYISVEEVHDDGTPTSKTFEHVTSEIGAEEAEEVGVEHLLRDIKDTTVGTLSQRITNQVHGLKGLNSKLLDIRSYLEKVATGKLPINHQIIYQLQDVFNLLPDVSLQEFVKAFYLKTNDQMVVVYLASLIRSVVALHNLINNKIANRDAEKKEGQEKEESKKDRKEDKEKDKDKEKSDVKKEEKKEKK
Method in brief: as §1

[5] = molecular target: UCHL1 (UniProt P09936)
Method in brief: as §1

[6] = molecular target: T4, UCHL3 (UniProt P15374)
T4 sequence (whole entry): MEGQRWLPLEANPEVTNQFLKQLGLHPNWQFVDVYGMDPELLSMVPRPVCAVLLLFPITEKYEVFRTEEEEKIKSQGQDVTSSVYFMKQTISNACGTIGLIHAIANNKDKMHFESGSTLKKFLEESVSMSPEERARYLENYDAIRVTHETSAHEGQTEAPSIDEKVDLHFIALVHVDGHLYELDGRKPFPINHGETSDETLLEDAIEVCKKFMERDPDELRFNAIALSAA
Method in brief: as §1

[7] = molecular target: T5, UCHL5 (UniProt Q9Y5K5)
T5 sequence (whole entry): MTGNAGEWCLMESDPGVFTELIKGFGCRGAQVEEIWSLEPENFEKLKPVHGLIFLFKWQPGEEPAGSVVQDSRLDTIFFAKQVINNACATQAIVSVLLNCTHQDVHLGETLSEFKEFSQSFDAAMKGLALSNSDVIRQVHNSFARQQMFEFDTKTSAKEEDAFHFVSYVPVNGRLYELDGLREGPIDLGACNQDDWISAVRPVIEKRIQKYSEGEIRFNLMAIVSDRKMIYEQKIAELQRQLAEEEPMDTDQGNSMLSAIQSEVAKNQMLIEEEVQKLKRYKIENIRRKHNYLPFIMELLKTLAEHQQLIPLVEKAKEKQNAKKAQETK
Method in brief: as §1

[8] = molecular target: USP10 (UniProt Q14694)
Method in brief: as §1

[9] = molecular target: T6, USP15 (UniProt Q9Y4E8)
T6 sequence (whole entry): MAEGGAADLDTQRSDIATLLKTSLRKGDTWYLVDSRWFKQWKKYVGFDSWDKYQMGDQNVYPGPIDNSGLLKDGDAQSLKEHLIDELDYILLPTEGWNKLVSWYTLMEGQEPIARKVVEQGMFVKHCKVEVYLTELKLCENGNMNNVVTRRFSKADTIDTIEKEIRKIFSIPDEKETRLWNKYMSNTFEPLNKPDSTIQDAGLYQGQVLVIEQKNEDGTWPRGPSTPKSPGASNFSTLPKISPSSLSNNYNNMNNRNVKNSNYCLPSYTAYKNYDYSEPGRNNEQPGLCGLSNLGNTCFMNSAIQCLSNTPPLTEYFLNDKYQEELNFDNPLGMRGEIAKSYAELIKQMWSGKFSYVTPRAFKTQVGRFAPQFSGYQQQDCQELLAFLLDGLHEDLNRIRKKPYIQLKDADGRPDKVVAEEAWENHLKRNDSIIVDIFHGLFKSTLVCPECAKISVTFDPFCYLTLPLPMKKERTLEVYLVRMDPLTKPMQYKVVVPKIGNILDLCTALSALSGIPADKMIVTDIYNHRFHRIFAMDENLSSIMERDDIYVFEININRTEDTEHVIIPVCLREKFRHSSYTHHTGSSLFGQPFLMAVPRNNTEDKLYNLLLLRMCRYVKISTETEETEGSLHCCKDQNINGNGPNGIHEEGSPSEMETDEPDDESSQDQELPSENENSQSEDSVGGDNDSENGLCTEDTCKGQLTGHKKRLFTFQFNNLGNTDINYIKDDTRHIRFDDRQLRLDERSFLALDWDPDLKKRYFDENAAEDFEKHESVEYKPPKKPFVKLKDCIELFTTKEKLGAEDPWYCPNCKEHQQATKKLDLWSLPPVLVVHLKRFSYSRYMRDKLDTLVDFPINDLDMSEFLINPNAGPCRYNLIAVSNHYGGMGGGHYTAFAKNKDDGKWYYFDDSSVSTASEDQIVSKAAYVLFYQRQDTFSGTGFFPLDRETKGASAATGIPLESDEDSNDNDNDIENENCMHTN
Method in brief: as §1

[10] = molecular target: USP16 (UniProt Q9Y5T5)
Method in brief: as §1

Measured: log2 ratio of Biotin-Ahx-Ub-VS probe labelling

UCHL1, sequence (P09936 whole entry, looked up): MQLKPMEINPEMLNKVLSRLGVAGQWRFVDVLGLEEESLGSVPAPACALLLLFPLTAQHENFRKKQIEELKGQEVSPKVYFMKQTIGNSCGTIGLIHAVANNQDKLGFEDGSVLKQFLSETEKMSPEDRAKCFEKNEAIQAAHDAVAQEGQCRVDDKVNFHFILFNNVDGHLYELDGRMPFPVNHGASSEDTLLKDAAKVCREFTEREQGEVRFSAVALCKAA
USP16, sequence (Q9Y5T5 whole entry, looked up): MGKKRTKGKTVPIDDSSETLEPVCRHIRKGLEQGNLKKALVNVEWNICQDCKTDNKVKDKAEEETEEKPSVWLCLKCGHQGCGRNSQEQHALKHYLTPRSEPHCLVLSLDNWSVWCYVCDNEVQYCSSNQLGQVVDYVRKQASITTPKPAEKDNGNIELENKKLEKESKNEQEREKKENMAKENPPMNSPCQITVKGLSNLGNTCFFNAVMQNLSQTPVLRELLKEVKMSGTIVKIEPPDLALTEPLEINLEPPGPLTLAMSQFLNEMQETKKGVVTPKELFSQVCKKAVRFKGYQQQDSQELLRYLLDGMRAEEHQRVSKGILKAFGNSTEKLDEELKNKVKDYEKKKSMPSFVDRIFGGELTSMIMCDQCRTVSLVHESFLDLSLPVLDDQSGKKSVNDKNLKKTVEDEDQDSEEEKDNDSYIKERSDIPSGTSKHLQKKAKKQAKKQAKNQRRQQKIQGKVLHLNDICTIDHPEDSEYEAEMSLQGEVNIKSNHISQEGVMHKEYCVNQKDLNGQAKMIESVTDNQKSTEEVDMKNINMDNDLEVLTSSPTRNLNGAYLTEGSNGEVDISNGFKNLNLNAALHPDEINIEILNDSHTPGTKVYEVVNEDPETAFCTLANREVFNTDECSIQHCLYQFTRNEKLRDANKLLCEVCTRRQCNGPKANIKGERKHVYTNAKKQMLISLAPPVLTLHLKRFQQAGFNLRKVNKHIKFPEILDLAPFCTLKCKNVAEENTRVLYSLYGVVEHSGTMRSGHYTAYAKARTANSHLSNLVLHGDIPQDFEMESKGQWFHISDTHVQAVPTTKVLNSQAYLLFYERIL
USP10, sequence (Q14694 whole entry): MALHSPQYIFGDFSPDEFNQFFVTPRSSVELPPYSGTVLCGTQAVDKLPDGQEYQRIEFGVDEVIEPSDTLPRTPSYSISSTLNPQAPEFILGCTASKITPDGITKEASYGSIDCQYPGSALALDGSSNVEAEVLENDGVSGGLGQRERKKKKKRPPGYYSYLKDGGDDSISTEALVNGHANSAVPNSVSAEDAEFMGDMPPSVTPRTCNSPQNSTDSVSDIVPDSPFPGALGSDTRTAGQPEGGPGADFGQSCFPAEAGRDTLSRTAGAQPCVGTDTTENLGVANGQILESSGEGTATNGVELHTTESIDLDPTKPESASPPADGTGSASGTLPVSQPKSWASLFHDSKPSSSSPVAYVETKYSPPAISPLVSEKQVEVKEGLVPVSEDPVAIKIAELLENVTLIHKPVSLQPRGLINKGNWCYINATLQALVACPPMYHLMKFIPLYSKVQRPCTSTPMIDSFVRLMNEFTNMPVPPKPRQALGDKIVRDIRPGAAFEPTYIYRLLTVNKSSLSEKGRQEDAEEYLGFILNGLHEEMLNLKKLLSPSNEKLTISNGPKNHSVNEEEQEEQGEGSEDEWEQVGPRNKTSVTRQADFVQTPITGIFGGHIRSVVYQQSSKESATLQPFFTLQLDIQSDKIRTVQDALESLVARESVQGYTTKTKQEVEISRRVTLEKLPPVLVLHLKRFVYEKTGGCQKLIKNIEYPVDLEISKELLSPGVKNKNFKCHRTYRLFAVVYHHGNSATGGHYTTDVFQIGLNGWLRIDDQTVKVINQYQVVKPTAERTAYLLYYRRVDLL

O=C(CCl)N1CCC[C@@H]1c1ccon1
active: [5] -1.49
inactive: [1] -0.245 | [2] -0.356 | [3] 0.0558 | [4] -0.283 | [6] 0.0429 | [7] -0.401 | [8] -0.0611 | [9] -0.228 | [10] -0.0988
